Several values for one entry are separate records, joined by “and”; a condition that tells them apart may be missing. Identical values can stand only once. Results filed as inconclusive are left out. A structure can be active in one record and inactive in another. Activity calls are given as the source filed them. Rule for the calls: active = hit-call score of the fitted dose curve at least 0.9, where 1 is the maximum; inconclusive = response in the unintended direction; inactive = score below 0.9.
Legend:
[1] = ATG_XTT_Cytotoxicity: Cytotoxicity Assessment in the Attagene TRANS-FACTORIAL HepG2 Assay (AID 2283584);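 for AC50: cells exposed to compound for 24 h before reading; active means loss of viability signal versus DMSO baseline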
Outline: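 HepG2 human liver cells, transiently transfected with multiple GAL4-UAS reporter units, were dosed and read at 24 h by XTT as cell number. Loss of signal was fitted relative to DMSO negative control baseline.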

[2] = TOX21_p53_BLA_p2_viability: Viability Assessment in the Tox21 HCT-116 p53 Agonism Beta-lactamase Assay, Phase 2 (AID 2283591);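 note: compound exposure lasted 16 h at 37 °C; actives lower the ATP signal meaning cytotoxicity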
Outline: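 Cytotoxicity readout: CellTiter-Glo ATP luminescence, 30 min at room temperature, after the beta-lactamase read. Cells were HCT116 exposed 16 h at 37C to compounds pin-transferred at 217-fold dilution from DMSO stocks.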

[3] = molecular target: Cellular tumor antigen p53 (Homo sapiens) (UniProt P04637); test: TOX21_p53_BLA_p2_ratio: Tox21 HCT-116 p53 Agonism Beta-lactamase Assay, Ratio, Phase 2 (AID 2283592)
Chain of Cellular tumor antigen p53 (Homo sapiens) (P04637 whole entry, looked up): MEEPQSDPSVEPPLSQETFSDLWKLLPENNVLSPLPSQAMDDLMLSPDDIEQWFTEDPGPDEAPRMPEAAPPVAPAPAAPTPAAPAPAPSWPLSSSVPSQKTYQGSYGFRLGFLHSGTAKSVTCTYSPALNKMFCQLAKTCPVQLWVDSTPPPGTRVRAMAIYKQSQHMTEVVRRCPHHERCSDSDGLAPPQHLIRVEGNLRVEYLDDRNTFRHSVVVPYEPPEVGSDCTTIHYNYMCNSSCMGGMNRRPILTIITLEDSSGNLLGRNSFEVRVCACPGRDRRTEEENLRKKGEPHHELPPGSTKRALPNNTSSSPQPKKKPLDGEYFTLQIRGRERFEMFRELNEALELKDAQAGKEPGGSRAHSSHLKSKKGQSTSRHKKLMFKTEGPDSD
Outline: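 Ratio endpoint: beta-lactamase cleavage of CCF4-AM, blue (460 nm) over green (530 nm). HCT116 reporter line; 16 h treatment, 37C; substrate 2 h RT.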

[4] = TOX21_p53_BLA_p3_viability: Viability Assessment in the Tox21 HCT-116 p53 Agonism Beta-lactamase Assay, Phase 3 (AID 2283593);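 note: cells exposed to compound for 16 h before reading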
Outline: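 Cellular ATP was quantified by CellTiter-Glo luminescence, read after 30 min at room temperature. Beforehand, HCT116 cells (4000/well) received compound 5 h post-seeding, 217-fold diluted from DMSO, then incubated 16 h at 37C.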

[5] = molecular target: Cellular tumor antigen p53 (Homo sapiens) (UniProt P04637); test: TOX21_p53_BLA_p3_ratio: Tox21 HCT-116 p53 Agonism Beta-lactamase Assay, Ratio, Phase 3 (AID 2283596)
Outline: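 Cells were seeded at 4000/well, rested 5 h at 37C, then dosed with DMSO compound solutions (217-fold dilution) for 16 h. CCF4-AM substrate was loaded for 2 h at room temperature, and the 460/530 nm emission ratio was fitted for gain of signal versus DMSO.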

[6] = TOX21_p53_BLA_p4_viability: Viability Assessment in the Tox21 HCT-116 p53 Agonism Beta-lactamase Assay, Phase 4 (AID 2283597);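 note: hits lower the luminescence signal meaning cytotoxicity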
Outline: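 Cytotoxicity was inferred from loss of CellTiter-Glo luminescence. HCT116 cells had been dosed with compounds after 5 h plating, incubated 16 h at 37C and 5% CO2, and exposed to the CCF4-AM substrate for 2 h.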

[7] = molecular target: Cellular tumor antigen p53 (Homo sapiens) (UniProt P04637); test: TOX21_p53_BLA_p5_ratio: Tox21 HCT-116 p53 Agonism Beta-lactamase Assay, Ratio, Phase 5 (AID 2283599)
Outline: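 Beta-lactamase reporter ratio (blue 460 nm over green 530 nm, 405 nm excitation) after 2 h CCF4-AM loading, in HCT-116 cells exposed 16 h at 37 C to compounds pinned at 217-fold dilution. Increases relative to DMSO baseline scored.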

[8] = TOX21_p53_BLA_p5_viability: Viability Assessment in the Tox21 HCT-116 p53 Agonism Beta-lactamase Assay, Phase 5 (AID 2283600)
Outline: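 Luciferase-coupled ATP quantitation of cells treated for 16 h (37C, 5% CO2) with test chemicals delivered in DMSO via a 217-fold dilution; 4000 cells/well; reagent incubated 30 min at room temperature before luminescence reading.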

[9] = molecular target: Cellular tumor antigen p53 (Homo sapiens) (UniProt P04637); test: TOX21_p53_BLA_p4_ratio: Tox21 HCT-116 p53 Agonism Beta-lactamase Assay, Ratio, Phase 4 (AID 2283601)
Outline: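 Signal is the blue/green (460nm/530nm) ratio of cleaved versus uncleaved CCF4-AM substrate, read after 2 h substrate loading. Cells were HCT116 carrying the p53-responsive beta-lactamase reporter, dosed 16 h at 37C, 5% CO2; CellTiter-Glo measured in parallel.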

Measured: AC50

CCCC1O[C@@H]2C[C@H]3[C@@H]4CCC5=CC(=O)C=C[C@]5(C)[C@H]4[C@@H](O)C[C@]3(C)[C@]2(C(=O)CO)O1 (some centres not stated)
inactive: all assays above

COc1ccc(CCC(C)=O)cc1
not listed: [6] | [8]
inactive: all other assays above

Cc1ncc([N+](=O)[O-])n1CCO
inactive: all assays above

CCCCCCOC(=O)CCC
not listed: [8]
inactive: all other assays above

CCc1cc(Cc2cc(CC)cc(C(C)(C)C)c2O)c(O)c(C(C)(C)C)c1
active: [2] 4.87 µM | [3] 14.9 µM | [4] 16.1 µM | [5] 32.6 µM | [6] 5.48 µM | [7] 29.3 µM | [8] 20.1 µM | [9] 10.8 µM
inactive: [1]

Cc1ncc[nH]1
not listed: [8]
inactive: all other assays above

CCOc1ccc(NC(=O)CC(C)O)cc1 (configuration not stated)
inactive: all assays above

Brc1ccc(Br)c(Br)c1
inactive: all assays above

CCOC(=O)C(C#N)=C(c1ccccc1)c1ccccc1
inactive: all assays above

O=C(O)c1ccc(O)cc1
not listed: [8]
inactive: all other assays above

CCCCN(CCCC)C(=O)N(CCCC)CCCC
not listed: [6]
inactive: all other assays above

CCOC(=O)C1OC1c1ccccc1 (configuration not stated)
not listed: [6]
inactive: all other assays above

CCCCCCCCC=CCCCCCCCC1=NCCN1CCO
inactive: [3] | [7] | [8]
active: [1] 16.1 µM | [2] 46.1 µM | [4] 77.4 µM | [5] 87.1 µM | [6] 86.4 µM | [9] 87.8 µM

CCCCCCOC(=O)C(C)C
not listed: [6] | [8]
inactive: all other assays above

CC1(C)C2=CCCC(C)(C)[C@]23CC[C@H]1C3
inactive: all assays above

O=C1OC(=O)c2c(Cl)c(Cl)c(Cl)c(Cl)c21
inactive: all assays above

COC(=O)c1ccc(OC)cc1
not listed: [8]
inactive: all other assays above

CC(=O)CC(=O)Nc1ccc(C)cc1C
not listed: [7] | [9]
inactive: all other assays above

CCCCCCCCCCCCCCN(CCO)CCO
active: [1] 28.3 µM
not listed: [7]
inactive: all other assays above

CCCC(=O)OC(C)(C)Cc1ccccc1
inactive: all assays above

C=C(CC(=O)O)C(=O)O
inactive: all assays above

CCCCCCCCc1ccc(S(=O)(=O)O)cc1
active: [6] 33.7 µM
inactive: all other assays above

CC(C)=CCCC(C)CCOC=O (configuration not stated)
active: [4] 39.7 µM | [5] 69.8 µM
inactive: all other assays above

CCOC(=O)CCc1ccccc1
inactive: [1] | [2] | [3] | [4] | [8]

CC(CN=Cc1ccccc1O)N=Cc1ccccc1O (configuration not stated)
inactive: [1] | [2] | [3] | [4] | [7]

CC(C)(C)c1ccc(C(=O)O)cc1
not listed: [4] | [6]
inactive: all other assays above

CCC(C)=O
inactive: [1] | [2] | [3] | [4] | [6]

CCOC(=O)c1ccc(N)cc1
not listed: [6] | [8]
inactive: all other assays above

CC(C)(C)CC(C)(C)c1ccc(OCCOCC[N+](C)(C)Cc2ccccc2)cc1
inactive: [8]
active: [1] 44.9 µM | [2] 37.1 µM and 32.8 µM | [3] 56.2 µM and 34.8 µM | [4] 60.7 µM and 23 µM | [6] 33.7 µM and 23 µM | [7] 79.3 µM and 36.8 µM | [8] 73.6 µM | [9] 70.9 µM and 42.1 µM

CCCCCCCCCCCC(=O)OC[C@@H](O)[C@H]1OC[C@H](O)[C@H]1O
not listed: [5] | [6]
inactive: all other assays above

CCCOCCO
not listed: [5] | [9]
inactive: all other assays above

O=C1NC2NC(=O)NC2N1 (configuration not stated)
not listed: [4]
inactive: all other assays above

CC1C2CC(CC2C2CCCC(O)C2)C1(C)C (configuration not stated)
not listed: [5]
inactive: all other assays above

From PubChem BioAssay (EPA / NIEHS)
